For assay [1] the following is noted: Ebola virus entry reporter assay, green channel fluorescence. (In general: In a reporter assay the amount or activity of a reporter protein is the signal.)
The conditions of assay [2]: Ebola virus entry cell assay, ratio channel.
A short description of assay [3]: qHTS assay for measurement of the activity of small molecule inhibitors on Zika virus induced Caspase-3 activity in human astrocytoma cells (AID 1224859).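 Also: plate controls were ZIKV-infected untreated cells for no effect and uninfected cells for full effect.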 Conditions: SNB-19 ZIKV-induced caspase-3/7, luminescence, 6 h; series mostly up to 45.7 µM. The gist of the method: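 Caspase activation in ZIKV-infected SNB-19 cells (2 FFU/cell, 6 h) measured by Caspase-Glo 3/7 luminescence after 30 min RT; compound pre-incubated 1 h; normalised to uninfected and infected controls.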

Assay [4] in a line: qHTS assay to identify small molecule inhibitors of chordoma cells - UCH-1 (AID 1259355). Also: % is scaled to controls: 0 for no effect and ±100 for the full control effect; nearly all actives have a fitted effect of over 55% in size. Conditions: UCH-1 chordoma viability, CellTiter-Glo, 48 h, combination; series mostly up to 46.1 µM. The gist of the method:
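Cells (800/well) were seeded and left overnight at 37 C, 5% CO2, then treated with drugs at 15 concentrations plus a combination mix of auranofin, camptothecin, doxorubicin, rubitecan and topotecan. Viability after 48hr was read by CellTiter-Glo luminescence.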
In general terms: qHTS replaces the single test concentration by a dilution series.

Assay [5] can be described thus: qHTS assay to identify small molecule inhibitors of chordoma cells - UCH-2 (AID 1259356). Also: % is scaled to controls: 0 for no effect and ±100 for the full control effect. To be noted: UCH-2 chordoma viability, CellTiter-Glo ATP luminescence, 48 h; series mostly up to 46.1 µM.
Assay [6] can be described thus: High-throughput drug toxicity screening in the BPDCN cell line Gen2.2 (AID 1224824; call rule not given here;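 also: cells exposed to compounds for 48 h before reading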). Conditions: Gen2.2 BPDCN cells; at 45.8 µM (top of the series). A digest of the protocol:
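Gen2.2, 500 cells/well, phenol red-free RPMI/10% FBS/Pen-Strep; 48 h cpd, 37 °C/5% CO2; CTG lum, 15 min RT. Norm: DMSO = 100%, bortezomib 9.2 uM final = 0%.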

Assay [7] is described as follows: High-throughput drug toxicity screening in the BPDCN cell line Cal-1 (AID 1224825; call rule not given here). To be noted: Cal-1 BPDCN cell viability, qHTS; at 45.8 µM (top of the series). The gist of the method: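 Cal-1 cells, 500 per well in phenol-red-free RPMI with 10% FBS, exposed to compounds for 48 hours at 37C, 5% CO2. Viability read by CellTiter-Glo luminescence; percent activity normalized to DMSO (100%) and 9.2 uM bortezomib final (0%).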

Assay [8] is described as follows: qHTS Screen of the MIPE 4.0 Collection Against Ewings Sarcoma (RDES) (AID 1259252).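 Also: 100% = DMSO-treated cells and 0% = medium-only wells without cells; nearly all actives have a fitted effect of over 35% in size.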 Conditions: RD-ES Ewing sarcoma viability, CellTiter-Glo, 48 h; series mostly up to 45.8 µM. The gist of the method:
(§1)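 Log-phase cells in RPMI with 5% FBS attached for 4 h, then received compounds as a titration for 48 h at 37C, 5% CO2. Viability was read by CellTiter-Glo luminescence and normalized to DMSO and no-cell wells.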

Assay [9] can be described thus: qHTS Screen of the MIPE 4.0 Collection Against Ewings Sarcoma (TC71) (AID 1259253).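 Also: 100% = DMSO-treated cells and 0% = medium-only wells without cells; nearly all actives have a fitted effect of over 40% in size.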 Conditions: TC71 Ewing sarcoma viability, CellTiter-Glo, 48 h; series mostly up to 45.8 µM. The gist of the method:
as §1

Assay [10] in a line: qHTS Screen of the MIPE 4.0 Collection Against Ewings Sarcoma (EW8) (AID 1259255). Also: nearly all actives have a fitted effect of over 35% in size. Also: potency is read from the fitted curve at half-maximal effect.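 As to viability: 100% = DMSO-treated cells and 0% = medium-only wells without cells.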 To be noted: EW8 Ewing sarcoma viability, CellTiter-Glo, 48 h; series mostly up to 45.8 µM. The gist of the method:
as §1

Assay [11] is described as follows: qHTS Screen of the MIPE 4.0 Collection Against Ewings Sarcoma (TC32) (AID 1259256).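 Also: 100% = DMSO-treated cells and 0% = medium-only wells without cells; nearly all actives have a fitted effect of over 45% in size.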 Conditions: TC32 Ewing sarcoma viability, CellTiter-Glo, 48 h; series mostly up to 45.8 µM. The gist of the method: as §1
Assay [12] is described as follows: qHTS assay for measurement of the activity of small molecule inhibitors on Zika virus induced Caspase-3 activity in human iPSC derived neural progenitor cells (hNPCs) (AID 1224857). Also: % of control where 0% means no effect; nearly all actives have a fitted effect of over 65% in size. Conditions: hNPCs ZIKV-induced caspase-3/7, Caspase-Glo luminescence, 6 h; series mostly up to 45.7 µM. The gist of the method: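 Zika virus (2 FFU/cell) infection of human iPSC-derived NPCs, 6 h, following 1 h compound preincubation. Read-out: Caspase-Glo 3/7 luminescence.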

The structures appear in SMILES notation. Records with an inconclusive call do not appear. For part of these data: Measured potencies and affinities stand elsewhere. Calls of active or inactive are those of the source. For most assays here, calls follow the shape of the dose curve; as a rule, active = well fitted curve in the direction sought with a large enough effect; inconclusive = small, poorly fitted or top-dose-only effect, or another doubt; inactive = no such curve, though single readings can be large; an effect the other way counts as inactive or inconclusive.

Turning to `CC1OC(C)OC(C)O1` (stereo not drawn), the compound was called inactive in [1], in assay [2] and in [3]. Moreover, the Potency result in [4] and in assay [5] was “inactive” each time.

For the compound `O=C1CC[C@@]2(O)[C@H]3Cc4ccc(O)c5c4[C@@]2(CCN3CC2CC2)[C@H]1O5`, the compound was classed as inactive in assay [1], in assay [2] and in assay [3]. Also, in [6], the cell viability, % of control (lower = more cytotoxic) worked out at 200%. For the same compound, the viability (% of control) in assay [7] came out at 62%. Further, the Potency entry in assay [8], in assay [9], in assay [10], in [11], in assay [4] and in assay [5] was “inactive” in each case.

In the case of `COC(=O)C(c1ccccc1Cl)N1CCc2sccc2C1` (stereo not drawn), the outcome in assay [2] was inactive.

Regarding `N[C@@H]1C[C@H]1c1ccccc1`, the call in [1], in [2] and in assay [3] was inactive. Also, the Potency result in [12], in assay [4] and in [5] was “inactive” throughout.

For the compound `CC(=O)[C@]1(O)Cc2c(O)c3c(c(O)c2[C@@H](O[C@H]2C[C@H](N)[C@H](O)[C@H](C)O2)C1)C(=O)c1ccccc1C3=O`, the outcome in [2] was inactive.

On to `C[C@@H](c1ncncc1F)C(O)(Cn1cncn1)c1ccc(F)cc1F` (stereo partly drawn), for which, in [2], the result was inactive.

Consider `C[C@]12CC[C@H]3[C@@H](CCC4=CC(=O)CC[C@@H]43)[C@@H]1CC[C@@H]2OC(=O)CCc1ccccc1`, for which the outcome in assay [1], in [2] and in assay [3] was inactive. In addition, in assay [12], the Potency entry is “inactive”.

With `COc1cc(NCc2ccc3nc(N)nc(N)c3c2C)cc(OC)c1OC`, the outcome in assay [2] was inactive.

For the compound `C[C@](N)(Cc1ccc(O)c(O)c1)C(=O)O`, in assay [2], the result was inactive.

Regarding `C[C@]12C/C(=C/O)C(=O)C[C@@H]1CC[C@@H]1[C@@H]2CC[C@@]2(C)[C@H]1CC[C@]2(C)O`, the call in [1], in assay [2] and in assay [3] was inactive. For the same compound, the Potency result in assay [12], in assay [4] and in [5] was “inactive” in each case.

For the compound `O=P1(NCCCl)OCCCN1CCCl` (stereo not drawn), the result in [1], in [2] and in assay [3] was inactive. In assay [6], the cell viability, % of control (lower = more cytotoxic) is 49.3%. The viability (% of control) in assay [7] is 20.1%. In addition, the Potency result in assay [12], in [11], in assay [4] and in assay [5] was “inactive” throughout. Besides, the Potency in assay [10] was 20.9 µM (active).

On to `CC(C)C1CCC(C(=O)N[C@H](Cc2ccccc2)C(=O)O)CC1` (stereo partly drawn), for which the outcome in assay [2] was inactive.

These data come from PubChem BioAssay (NCATS).
